From PubChem
Hits are enriched below; roughly 2.6% of the tested compounds scored in any of these assays.
CF NFkB block: blocks PAF-induced NF-kB reporter in cystic fibrosis cells | KKLEB NF-kB-GFP reporter, GFP fluorescence overnight | inhibition, % at 5 µM | 360,000 tested, 0.86% active | AID 588850;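 active = at least 50% inhibition at 5 µM, scaled per plate between neutral and stimulator controls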;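 note: PAF is a Pseudomonas aeruginosa culture filtrate used as stimulus; plate controls were PAF-stimulated DMSO wells for no effect and unstimulated DMSO wells for full effect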
LGR2 inh: inhibitors of bursicon-induced Drosophila LGR2 receptor cAMP signaling | inhibition, % at 9.99 µM | HEK293 LGR2, CRE-luciferase, bursicon-stimulated, 4 h | 380,000 tested, 0.35% active;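 active = drop in luminescence signal, shown as inhibition above about 50% in the replicate tests, limit read from the data, passing the limit was not always enough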;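 note: agonist challenge used bursicon conditioned medium at about half maximal strength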
TROY signal inh: inhibitors of TROY-dependent NF-kB signaling; inhibition, % at 10 µM; AID 1347056; Q293 LMP1-TROYcd NF-kB luciferase reporter, 4 h; 360,000 tested, 0.98% active;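 active = compounds whose plate-normalised and pattern-corrected inhibition of the luciferase reporter signal at the single screening dose is 50% or more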
KKLEB cytotox: reduces viability of KKLEB cystic fibrosis airway cells | activity change (cytotoxicity), % at 5 µM | KKLEB CF airway cells viability, ATPlite luminescence, overnight; stronger effect = lower value; cells stimulated with P. aeruginosa culture filtrate | 360,000 tested, 0.36% active | AID 602141;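 active = corrected activity change at or below -50% at 5 µM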
TWEAK-Fn14 inh: TWEAK-Fn14 signaling inhibition. 360,000 tested, 2% active. TWEAK-stimulated Fn14 reporter cells, luciferase luminescence, 8 h. inhibition, % at 10 µM; in the data active = inhibition above about 50%
EWS-Fli inh: inhibitors of EWS/Fli oncoprotein transcriptional activity; A673 NR0B1-luciferase reporter, viability-normalised; inhibition, % at 12.6 µM; 350,000 tested, 0.67% active; AID 651661;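 active = mean inhibition of at least 50% after viability correction, with every replicate also passing that limit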;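 note: firefly luciferase signal divided by Alamar Blue viability fluorescence both relative to DMSO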
An asterisk follows results filed as active; · = no result given.

SMILES	CF NFkB block	LGR2 inh	TROY signal inh	KKLEB cytotox	TWEAK-Fn14 inh	EWS-Fli inh
C[C@H](CO)N1C[C@H](C)[C@@H](CN(C)S(=O)(=O)c2ccccc2)Oc2ccc(NC(=O)Nc3ccc(C(F)(F)F)cc3)cc2C1=O	24	9	36	-8	61*	-28
O=C1N=C(N2CCC(Cc3ccccc3)CC2)S/C1=C/c1cn[nH]c1-c1ccccc1	18	·	47	-14	77*	·
COc1ccc2c3c(n(C)c2c1)[C@H](CO)N(C(=O)Cc1ccccn1)CC31CN(CC2CCOCC2)C1	·	-7	·	·	·	1
Cc1nc(-c2ccc(NC(=O)C(C)(C)C)cc2)c(-c2ccccc2)o1	2	0	-6	-25	26	6
C[C@@H]1CN([C@@H](C)CO)C(=O)c2cccc(NC(=O)Nc3ccc(C(F)(F)F)cc3)c2O[C@H]1CN(C)Cc1ccncc1	·	-1	·	·	·	4
COc1ccc2[nH]c3c(N4CCC(O)(c5cccc(C(F)(F)F)c5)CC4)ncnc3c2c1	-17	·	64*	-9	75*	·
CCN(CC)S(=O)(=O)c1cccc(C(=O)/C=C2/N(C)c3ccccc3C2(C)C)c1	10	18	33	-8	61*	10
CCC1(O)C(=O)OCc2c1cc1n(c2=O)Cc2cc3c(N)cccc3nc2-1 (stereo unspecified)	86*	98*	72*	-17	72*	55*
C[C@@H]1C[C@H]2[C@@H]3CCC4=CC(=O)C=C[C@]4(C)[C@@]3(F)[C@@H](O)C[C@]2(C)[C@@]1(O)C(=O)COP(=O)(O)O	67*	-2	16	-39	-22	-2
COc1cc(/C=N/Nc2nc(C)cc(C)n2)ccc1OC(=O)c1ccco1	0	2	0	-6	10	·
CCCC(C(=O)NC(C)(C)C)N(C(=O)c1snc(C(N)=O)c1N)c1ccc2c(c1)OCCO2 (stereo unspecified)	22	27	82*	-7	86*	32
CC1(C)CC=CC(COC(=O)c2ccccc2C(=O)O)C1 (stereo unspecified)	-20	-47	-30	12	96*	-6
O=C(CCN1CCCCC1)N[C@H]1CC[C@H](CCNS(=O)(=O)c2ccccc2)O[C@@H]1CO	·	6	·	·	·	-5
O=C(Nc1ccccc1-c1ccccc1NC(=O)c1ccco1)c1ccco1	-8	·	·	8	66*	·
C[C@@H]1CN([C@H](C)CO)C(=O)Cc2cc(NC(=O)Cc3ccccc3)ccc2O[C@@H]1CN(C)S(=O)(=O)c1cccs1	·	-15	·	·	·	1
CCC1(C)Nc2ccccc2C(=O)N1O (stereo unspecified)	-9	·	58*	-2	3	·
CO[C@H]1CN(C)C(=O)c2cc(NC(=O)NC3CCCCC3)ccc2OC[C@H](C)N(C)C[C@H]1C	·	-2	·	·	·	15
COC(=O)N1C(=O)[C@](c2ccccc2)(C2CCCCC2)N1C(=O)OC	40	·	17	8	51*	12
COc1ccc(S(=O)(=O)Nc2ccc3c(c2)C(=O)N([C@H](C)CO)C[C@H](C)[C@H](CN(C)Cc2ccc(C(=O)O)cc2)OCCCC[C@H](C)O3)cc1	·	-18	·	·	·	-13
COC(=O)N1C(=O)[C@](CC(C)C)(c2ccccc2)N1C(=O)OC	30	-6	2	-5	35	0
C[C@@H]1CCCCO[C@@H](CN(C)C)[C@@H](C)CN([C@H](C)CO)C(=O)c2cc(NC(=O)Nc3cccc4ccccc34)ccc2O1	·	18	·	·	·	4
CCN(CC)CCCNc1oc(-c2cccc(Cl)c2)nc1C#N	-11	-10	0	-5	-13	·
O=C(c1cc(C2CC2)nc2ccc(Br)cc12)N1N=C(C(F)F)CC1(O)C(F)F (stereo unspecified)	13	·	54*	-14	20	·
N#CC(C#N)=NNc1ccc2cn[nH]c2c1	79*	82*	62*	-8	92*	-2
COC(=O)c1ccc2c(=O)n(CCCCCC(=O)N3CCN(c4ccc(F)cc4)CC3)c(=O)[nH]c2c1	-6	·	60*	-15	56*	·
SMILES	CF NFkB block	LGR2 inh	TROY signal inh	KKLEB cytotox	TWEAK-Fn14 inh	EWS-Fli inh
Cc1cc(N2CCOCC2)n2ncc(-c3ccc(Cl)cc3)c2n1	3	·	79*	-8	82*	-17
NC(=S)n1[nH]c(-c2ccc([N+](=O)[O-])cc2)c(N=Nc2ccccc2[N+](=O)[O-])c1=O	-38	1	3	4	-6	-10
CCN(CC)C(=S)Oc1c(Cl)cccc1Cl	-4	6	3	-3	5	-3
O=C(OCC(=O)N1CCN(C(=O)c2ccco2)CC1)c1ccccc1C(=O)c1ccccc1	4	·	·	2	79*	·
C=CCNc1ncnc2c1cnn2-c1ccc(OC)cc1	-6	·	-12	16	39	·
O=C(Nc1ccccc1Cl)c1cc2ccccc2o/c1=N\O	-17	-37	-14	1	-16	-109
CCc1nnc(NC(=O)CC(=O)Nc2ccccc2C(=O)O)s1	19	30	-15	7	36	12
O=[N+]([O-])c1cc(S(=O)(=O)Oc2ccccc2)ccc1Cl	88*	68*	5	-72*	38	22
COCCNc1nc(NCc2cccc(OC)c2OC)c2sccc2n1	5	6	10	-10	-11	9
COc1ccc(CN(C)C(=O)c2ccc(OCC(=O)Nc3cccc(C(F)(F)F)c3)c(OC)c2)cc1	-1	21	30	-4	52*	23
O=C(COC(=O)c1cccc(S(=O)(=O)N2CCOCC2)c1)Nc1ccc2c(c1)OCO2	11	0	-1	-1	-5	·
CCC(CC)C(=O)OCC(=O)C1(O)CCC2C3CCC4=CC(=O)CCC4(C)C3C(O)CC21C (stereo unspecified)	64*	13	33	14	6	-4
COc1ccc(C(CC(=O)N2CCCC2)C(C)C)cc1 (stereo unspecified)	-6	15	-9	6	17	6
CCCNC(=O)N1CC(=O)N2[C@@H](CO)[C@H](c3ccc(C#Cc4cccc(F)c4)cc3)[C@@H]2C1	·	1	·	·	·	-9
C[C@H]1CN([C@@H](C)CO)S(=O)(=O)c2ccc(C#CCN(C)C)cc2O[C@@H]1CN(C)C(=O)c1ccccc1F	·	7	·	·	·	3
C[C@H]1CCCCO[C@H](CN(C)C(=O)NC2CCCCC2)[C@@H](C)CN([C@@H](C)CO)C(=O)c2cc(N(C)C)ccc2O1	·	2	·	·	·	-2
COc1cc(C=C2CCCC(=Cc3ccc(OCC4CO4)c(OC)c3)C2=O)ccc1OCC1CO1 (stereo unspecified)	86*	38	-4	-45	73*	68*
CN1C/C(=C\c2ccc(N3CCOCC3)cc2)C(=O)/C(=C/c2ccc(N3CCOCC3)cc2)C1	-64	6	14	19	23	·
C[C@H]1CN([C@@H](C)CO)C(=O)Cc2cc(NC(=O)CCN3CCOCC3)ccc2O[C@H]1CN(C)C(=O)Nc1ccc(F)cc1	·	-5	·	·	·	-7
O=C(c1ccccc1)N1CC[C@H]2[C@H](CO)Nc3ccc(C#Cc4ccccc4F)cc3[C@H]21	·	0	·	·	·	·
O=C1C=C(c2ccc3ncccc3c2)C[C@@H](c2ccc(F)cc2)C1	18	·	1	-17	1	·
